Test [1] can be described thus: APR_HepG2_NuclearSize_72hr: Apredica 72-hour HepG2 Assay for Nuclear Size (AID 2282925). Conditions: high-content imaging, actives raise or lower the signal. Summed up: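 HepG2 cells were exposed to compounds at ten concentrations from 0.39 to 200 uM (duplicate, 0.5% DMSO final) for 72 hr. After fixation in 3.7% formaldehyde, nuclei were stained with Hoechst 33342 (2 ug/mL) and imaged at 20x.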

A short description of test [2]: ATG_CRE_CIS: Attagene CIS-FACTORIAL HepG2 Assay for human cAMP Responsive Element (CRE) binding protein 3 (AID 2282926). The settings on record: HepG2 CRE cis-reporter, Attagene multiplexed mRNA; actives raise or lower the signal. Summed up: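 Human liver HepG2, transient MRTU transfection, 24 h compound exposure. Total RNA → oligo(dT) RT → PCR → 6-FAM primer extension → HpaI cut → CE. Activity called both directions vs DMSO.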

Test [3] concerns the target CCAAT/enhancer-binding protein beta (Homo sapiens) (UniProt P17676). Briefly: ATG_C_EBP_CIS: Attagene CIS-FACTORIAL HepG2 Assay for human CCAAT/Enhancer Binding Protein (C/EBP) beta (AID 2282927). The settings on record: HepG2 Attagene cis-factorial transcription factor reporter; actives raise or lower the signal. Summed up:
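RT-PCR/capillary electrophoresis fluorescence of reporter mRNA, 24 h post-dose, in HepG2 cells carrying transfected cis-promoter reporter units. Bidirectional curve fitting against DMSO baseline captures gain or loss of signal.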

Test [4] can be described thus: ATG_CMV_CIS: Attagene CIS-FACTORIAL HepG2 Assay for human CMV (Internal Marker) (AID 2282928).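 Also: endpoint acts as a background internal control marker rather than a target.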 Conditions: HepG2 CMV promoter reporter, transcription factor profiling; actives raise or lower the signal. Summed up: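 After transient transfection of HepG2 with reporter transcription units driven by cis-regulatory promoters, cells receive test chemical for 24 h. Labeled reporter amplicons, digested with HpaI, are sized and quantified by capillary electrophoresis against DMSO.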

Test [5] is described as follows: ATG_DR4_LXR_CIS: Attagene CIS-FACTORIAL HepG2 Assay for human Liver X Receptor (LXR), DR4 submotif (AID 2282929). The settings on record: HepG2 Attagene DR4 cis-reporter, mRNA transcription; actives raise or lower the signal. A digest of the protocol: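 Cells were transfected with multiple reporter transcription units, exposed to chemicals for 24 hours, then lysed for RNA. Reporter mRNA induction was measured by RT-PCR with capillary electrophoresis detection and fitted in both directions relative to DMSO.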

Test [6] addresses Aryl hydrocarbon receptor (Homo sapiens) (UniProt P35869). As to the kind of experiment: ATG_Ahr_CIS: Attagene CIS-FACTORIAL HepG2 Assay for human Aryl Hydrocarbon Receptor (Ahr) (AID 2282930). The settings on record: HepG2 AhR cis-factorial reporter transcription; actives raise or lower the signal. A digest of the protocol: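 HepG2 cells transiently transfected with cis-element-driven multiplexed reporter transcription units; endogenous transcription factor activity measured as reporter mRNA 24 h after dosing. RT-PCR, 6-FAM labelling, HpaI digestion, capillary electrophoresis; bidirectional fitting versus DMSO baseline.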

Test [7] is described as follows: ATG_AP_1_CIS: Attagene CIS-FACTORIAL HepG2 Assay for human Activator Protein 1 (AP-1) (AID 2282931). The settings on record: HepG2 Attagene cis-factorial AP-1 reporter mRNA; actives raise or lower the signal. Summed up:
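Endogenous transcription-factor activity in human HepG2 liver cells is read through a cis-promoter reporter transcript, sampled 24 h after dosing. Detection uses RT-PCR with capillary electrophoresis; values come from bidirectional fitting relative to DMSO.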

Test [8] is described as follows: ATG_AP_2_CIS: Attagene CIS-FACTORIAL HepG2 Assay for human Activator Protein 2 (AP-2) (AID 2282932). Conditions: HepG2 AP-2 cis-reporter, Attagene transcription factor profiling; actives raise or lower the signal. Summed up:
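Bidirectional curve fitting against DMSO was applied to reporter mRNA signals from HepG2 cells 24 h after dosing. Cis-promoter reporter units, transiently transfected, were read by RT-PCR plus capillary electrophoresis.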

Test [9] is described as follows: ATG_BRE_CIS: Attagene CIS-FACTORIAL HepG2 Assay for human Bone Morphogenetic Protein (BMP) Response Element (BRE) (AID 2282933). The settings on record: HepG2 BMP response element reporter, Attagene transcription factor profiling; actives raise or lower the signal. Summed up: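 A HepG2 multiplex reporter system measured inducible reporter mRNA 24 h post-dosing. Detection: RT-PCR, 6-FAM primer extension, HpaI digestion, capillary electrophoresis. Activity fitted bidirectionally relative to DMSO.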

In test [10] the target is Retinoic acid receptor alpha (Homo sapiens) (UniProt P10276). Briefly: ATG_DR5_RAR_CIS: Attagene CIS-FACTORIAL HepG2 Assay for human Retinoic Acid Receptor Alpha (RARE), DR5 submotif (AID 2282934). The settings on record: HepG2 Attagene cis-factorial RARE DR5 reporter, mRNA; actives raise or lower the signal. A digest of the protocol:
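HepG2 cells transiently transfected with multiplexed reporter units under cis (DR5 RARE) promoters, so endogenous transcription factor activity is measured. After 24 h compound exposure, reporter mRNA is quantified by RT-PCR with fluorescent labelling and capillary electrophoresis; bidirectional fitting versus DMSO.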

For test [11], the target named is Transcription factor E2F1 (Homo sapiens) (UniProt Q01094). As to the kind of experiment: ATG_E2F_CIS: Attagene CIS-FACTORIAL HepG2 Assay for human E2F Transcription Factor 1 (AID 2282935). The settings on record: HepG2 Attagene cis-reporter, E2F reporter RNA transcripts; actives raise or lower the signal. A digest of the protocol: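 Multiplexed cis-reporter assay: HepG2, transient transfection, 24 h dosing, mRNA quantitation by labeled RT-PCR and CE.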

A short description of test [12]: ATG_E_Box_CIS: Attagene CIS-FACTORIAL HepG2 Assay for human Enhancer Box (E-box) (AID 2282936). The settings on record: HepG2 E-box cis-reporter transcription, actives raise or lower the signal. Summed up:
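Multiplexed CIS reporter system in transiently transfected HepG2 cells measures native transcription factor activity. Reporter RNA after 24 h exposure is profiled by RT-PCR-capillary electrophoresis.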

The nature of test [13]: ATG_M_61_CIS: Attagene CIS-FACTORIAL HepG2 Assay for M61 Transcription Factor (Internal Marker) (AID 2282937). Conditions: HepG2 Attagene CIS-FACTORIAL M61 internal marker reporter; actives raise or lower the signal. Summed up: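 Cells were transfected with reporter units under cis-regulatory promoters, treated with chemicals for 24 h, then lysed for RNA. Reporter transcripts were quantified by RT-PCR and capillary electrophoresis, and activity was fitted bidirectionally against DMSO.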

Test [14] can be described thus: ATG_M_19_CIS: Attagene CIS-FACTORIAL HepG2 Assay for M19 Transcription Factor (Internal Marker) (AID 2282939). Conditions: HepG2 Attagene CIS-FACTORIAL M19 internal marker reporter; actives raise or lower the signal. Summed up:
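Chemical-treated HepG2 (24 h) with MRTU constructs; reporter transcripts detected by fluorescent RT-PCR fragment analysis on capillary electrophoresis. Internal background marker, DMSO as baseline.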

Test [15] is described as follows: ATG_ERE_CIS: Attagene CIS-FACTORIAL HepG2 Assay for Estrogen Response Element (ERE) (AID 2282940). The settings on record: HepG2 ERE cis-reporter, Attagene RNA transcript; actives raise or lower the signal. Summed up: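 Human liver cells (HepG2) bearing transiently transfected, promoter-regulated reporter units were exposed 24 h. Reporter mRNA induction was detected by capillary electrophoresis of labelled RT-PCR products and fitted bidirectionally to DMSO.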

The nature of test [16]: ATG_Ets_CIS: Attagene CIS-FACTORIAL HepG2 Assay for human Erythroblast Transformation Specific (ETS) (AID 2282941). The settings on record: HepG2 ETS cis-reporter transcription, actives raise or lower the signal. Summed up: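 Human HepG2 hepatoma cells were transiently transfected with promoter-driven reporter constructs and treated for 24 hours. Reporter transcripts were quantified by RT-PCR with fluorescent primer extension; bidirectional curve fitting used DMSO as reference.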

Test [17] deals with Hepatocyte nuclear factor 3-beta (Homo sapiens) (UniProt Q9Y261). As to the kind of experiment: ATG_FoxA2_CIS: Attagene CIS-FACTORIAL HepG2 Assay for human Forkhead box A2 (FOXA2) (AID 2282942). The settings on record: HepG2 cis-reporter transcription factor activity, 24 h; actives raise or lower the signal. A digest of the protocol: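 Endogenous transcription factor activity was read in HepG2 cells carrying transiently transfected cis-promoter reporter units. After 24 h dosing, reporter mRNA was quantified by RT-PCR and capillary electrophoresis, and values fitted bidirectionally versus DMSO.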

The nature of test [18]: ATG_FoxO_CIS: Attagene CIS-FACTORIAL HepG2 Assay for human Forkhead box O (FoxO) (AID 2282943). The settings on record: HepG2 Attagene cis-reporter, FoxO element, mRNA; actives raise or lower the signal. A digest of the protocol:
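HepG2 cells transiently transfected with cis-promoter-driven multiple reporter transcription units; 24 h after chemical dosing, reporter mRNA quantified by RT-PCR, fluorescent primer extension, HpaI digestion and capillary electrophoresis. Bidirectional fitting versus DMSO baseline.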

A short description of test [19]: ATG_GATA_CIS: Attagene CIS-FACTORIAL HepG2 Assay for human GATA Binding Protein (AID 2282944). Conditions: HepG2 GATA cis-element reporter, Attagene multiplex mRNA; actives raise or lower the signal. A digest of the protocol: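 Transfected cis-reporter HepG2 cells were treated with chemicals for 24 hours. Total RNA was then converted to cDNA, amplified with reporter-specific primers and analysed by fluorescent capillary electrophoresis, using DMSO-treated wells as baseline.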

Test [20] can be described thus: ATG_EGR_CIS: Attagene CIS-FACTORIAL HepG2 Assay for human Early Growth Response 1 (EGR1) (AID 2282938). Conditions: HepG2 Attagene CIS-FACTORIAL EGR reporter mRNA; actives raise or lower the signal. Summed up: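 Endogenous TF activity in HepG2 liver cells was gauged through cis-promoter reporter constructs transiently transfected. After 24 h dosing, reporter mRNA was quantified by RT-PCR and capillary electrophoresis, and curves fitted in both directions versus DMSO.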

The source holds several records for some structures; these can differ, active in one and inactive in another. Calls of active or inactive are those of the source. The calls were made as follows: active = hit-call score of the fitted dose curve at least 0.9, where 1 is the maximum; inactive = score below 0.9.

Sequence of Aryl hydrocarbon receptor (Homo sapiens) (P35869 whole entry, looked up): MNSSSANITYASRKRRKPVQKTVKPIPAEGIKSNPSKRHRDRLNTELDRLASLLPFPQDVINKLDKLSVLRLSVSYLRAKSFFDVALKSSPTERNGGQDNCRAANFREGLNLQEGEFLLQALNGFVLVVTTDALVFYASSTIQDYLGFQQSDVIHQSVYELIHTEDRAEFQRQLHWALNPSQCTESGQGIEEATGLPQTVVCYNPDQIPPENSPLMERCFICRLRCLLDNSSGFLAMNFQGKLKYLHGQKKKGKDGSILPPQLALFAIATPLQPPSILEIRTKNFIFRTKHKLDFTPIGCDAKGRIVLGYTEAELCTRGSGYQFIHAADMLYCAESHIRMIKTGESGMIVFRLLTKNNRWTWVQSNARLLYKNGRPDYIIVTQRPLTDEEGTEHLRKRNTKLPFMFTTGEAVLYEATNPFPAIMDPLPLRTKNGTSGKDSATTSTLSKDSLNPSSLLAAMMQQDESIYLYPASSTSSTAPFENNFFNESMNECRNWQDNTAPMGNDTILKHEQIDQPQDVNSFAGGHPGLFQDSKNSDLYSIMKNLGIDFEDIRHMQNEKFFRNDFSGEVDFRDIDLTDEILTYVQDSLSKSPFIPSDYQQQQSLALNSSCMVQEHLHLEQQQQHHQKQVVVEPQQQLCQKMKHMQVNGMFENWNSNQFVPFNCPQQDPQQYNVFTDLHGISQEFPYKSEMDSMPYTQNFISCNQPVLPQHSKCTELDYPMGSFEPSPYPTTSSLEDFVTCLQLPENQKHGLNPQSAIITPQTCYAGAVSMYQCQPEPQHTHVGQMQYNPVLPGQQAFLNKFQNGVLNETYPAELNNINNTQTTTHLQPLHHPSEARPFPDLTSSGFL
Sequence of Hepatocyte nuclear factor 3-beta (Homo sapiens) (Q9Y261 whole entry, looked up): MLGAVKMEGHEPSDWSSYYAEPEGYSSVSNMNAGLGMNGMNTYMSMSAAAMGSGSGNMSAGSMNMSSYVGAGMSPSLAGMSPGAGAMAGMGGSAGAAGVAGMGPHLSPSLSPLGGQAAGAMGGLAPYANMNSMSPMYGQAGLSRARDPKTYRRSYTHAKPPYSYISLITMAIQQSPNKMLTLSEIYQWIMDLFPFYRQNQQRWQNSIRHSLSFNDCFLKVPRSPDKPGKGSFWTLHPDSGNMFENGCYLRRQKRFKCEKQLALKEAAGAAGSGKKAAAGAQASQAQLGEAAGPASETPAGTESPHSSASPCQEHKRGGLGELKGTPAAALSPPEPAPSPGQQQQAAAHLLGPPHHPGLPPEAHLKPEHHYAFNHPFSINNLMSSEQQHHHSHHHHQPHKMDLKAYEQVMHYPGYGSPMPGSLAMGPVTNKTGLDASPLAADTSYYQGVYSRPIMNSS
Sequence of CCAAT/enhancer-binding protein beta (Homo sapiens) (P17676 whole entry, looked up): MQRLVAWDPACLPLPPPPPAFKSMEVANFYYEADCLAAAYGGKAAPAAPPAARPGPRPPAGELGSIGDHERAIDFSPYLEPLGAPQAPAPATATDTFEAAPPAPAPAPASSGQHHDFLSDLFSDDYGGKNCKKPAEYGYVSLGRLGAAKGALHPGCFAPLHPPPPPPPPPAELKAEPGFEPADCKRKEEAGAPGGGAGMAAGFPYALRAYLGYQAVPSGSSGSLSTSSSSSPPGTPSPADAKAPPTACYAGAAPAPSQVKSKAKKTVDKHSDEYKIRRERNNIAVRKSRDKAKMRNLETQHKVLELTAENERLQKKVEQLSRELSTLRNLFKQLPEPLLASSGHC
Sequence of Transcription factor E2F1 (Homo sapiens) (Q01094 whole entry, looked up): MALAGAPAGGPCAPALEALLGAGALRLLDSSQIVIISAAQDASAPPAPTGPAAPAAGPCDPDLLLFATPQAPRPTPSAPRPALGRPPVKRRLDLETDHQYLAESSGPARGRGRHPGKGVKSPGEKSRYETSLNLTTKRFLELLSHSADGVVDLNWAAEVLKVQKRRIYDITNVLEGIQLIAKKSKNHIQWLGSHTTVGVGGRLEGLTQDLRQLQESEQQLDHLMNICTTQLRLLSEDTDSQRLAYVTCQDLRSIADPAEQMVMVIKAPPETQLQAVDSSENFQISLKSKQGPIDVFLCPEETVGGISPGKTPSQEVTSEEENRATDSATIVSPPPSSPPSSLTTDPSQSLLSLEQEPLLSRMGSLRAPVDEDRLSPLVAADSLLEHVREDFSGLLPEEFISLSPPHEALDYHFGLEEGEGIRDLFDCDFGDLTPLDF
Sequence of Retinoic acid receptor alpha (Homo sapiens) (P10276 whole entry, looked up): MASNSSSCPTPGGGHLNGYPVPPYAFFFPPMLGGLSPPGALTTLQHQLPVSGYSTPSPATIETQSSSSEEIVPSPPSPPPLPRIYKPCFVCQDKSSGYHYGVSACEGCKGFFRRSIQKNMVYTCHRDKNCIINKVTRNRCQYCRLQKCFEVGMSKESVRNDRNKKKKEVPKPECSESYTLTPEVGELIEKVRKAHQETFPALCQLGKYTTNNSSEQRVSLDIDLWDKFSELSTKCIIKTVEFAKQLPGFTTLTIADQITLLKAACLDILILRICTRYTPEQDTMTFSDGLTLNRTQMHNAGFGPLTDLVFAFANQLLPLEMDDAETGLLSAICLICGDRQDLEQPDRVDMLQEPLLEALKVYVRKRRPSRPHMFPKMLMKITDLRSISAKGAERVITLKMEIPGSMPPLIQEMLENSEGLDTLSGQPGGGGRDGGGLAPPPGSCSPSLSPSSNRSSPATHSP

For `COC(=O)c1ccc(CNS(C)(=O)=O)cc1S(=O)(=O)NC(=O)Nc1nc(OC)cc(OC)n1`, the compound was classed as inactive in [1], in test [2], in [3], in test [4], in [5] and in [6]. For the same compound, the result in test [7], in [8], in [9], in test [10], in test [11] and in test [12] was inactive. Further, the compound was classed as inactive in [13], in [14], in test [15], in test [16], in test [17] and in test [18].
Consider `CCOC(=O)[C@H](C)Oc1ccc(Oc2nc3ccc(Cl)cc3o2)cc1`, for which the compound was classed as inactive in test [1], in test [2], in test [3], in [4], in test [5] and in [6]. Also, the compound was classed as inactive in test [7], in test [8], in [9], in [10], in test [11] and in [12]. The outcome in test [13], in [14], in [16], in test [17] and in [18] was inactive.
Take `CCOC(=O)NCCOc1ccc(Oc2ccccc2)cc1`: the result in test [1], in test [2], in test [6], in [7], in [8] and in [10] was inactive. For the same compound, the call in test [11], in test [12], in [13], in test [14], in test [16] and in [17] was inactive. In addition, the compound was classed as inactive in [18] and in test [19]. Also, the AC50 – broadly, the midpoint of the concentration-response curve, whichever way the signal moves – is 13.4 µM (active) in test [3]; 13.1 µM (active) in [4]; 89.6 µM (active) in test [5]; 27.9 µM (active) in test [9]; 12.6 µM (active) in [15].
Turning to `CCCOC(=O)c1ccc(C(=O)OCCC)nc1`, the outcome in test [1], in test [2], in [3], in test [4], in test [5] and in [6] was inactive. Further, the outcome in test [7], in test [8], in test [9], in [10], in [11] and in test [12] was inactive. The outcome in [13], in test [20], in test [14], in test [15], in [16] and in [17] was inactive. Besides, the compound was classed as inactive in [18].
Consider `CN(C)C(=O)Nc1ccc(Cl)c(Cl)c1`, for which the call in test [1], in test [2], in test [3], in test [4], in [5] and in [8] was inactive. The result in [9], in test [10], in test [11], in [12], in test [13] and in [14] was inactive. Moreover, the compound was classed as inactive in test [15], in test [16], in test [17] and in test [18]. Moreover, the AC50 is 79.1 µM (active) in [4] and 22.2 µM (active) in test [9].
For `C[C@]12C[C@H](O)[C@H]3[C@@H](CCC4=CC(=O)CC[C@@]43C)[C@@H]1CC[C@@H]2C(=O)CO`, the outcome in test [1], in test [2], in test [3], in [4], in test [5] and in test [6] was inactive. In addition, the compound was called inactive in test [7], in test [8], in [9], in test [10], in [11] and in test [12]. For the same compound, the compound was called inactive in test [13], in test [20], in [14], in test [16], in [17] and in test [18].

These data come from PubChem BioAssay (EPA / NIEHS).
